This assay in a line: inhibitors of HIV fusion peptide binding, primary screen, biochemical, uHTS, fluorescence dequenching (AID 1986). To be noted: cell-free peptide binding, 30 min, stronger effect = higher value.
Setting [1] is: measured here: repeat confirmation average inhibition, at 18.6 µM.

Our source for the inhibition values is PubChem BioAssay AID1986 (Sanford-Burnham Center for Chemical Genomics, 2009).

Several values for one entry are separate records, joined by “and”; a condition that tells them apart may be missing. Identical values can stand only once. Among all 290,000 compounds or so, about 890 (0.31%) were called active. Rule as the data show it: active = inhibition mostly above about 52% (no sharp cut-off); inactive = mostly below about 76%. For the sample, actives were picked, then their nearest neighbours and some compounds at random. More than one record can exist for a structure, and the calls need not agree.

As to `Cc1ccc(S(=O)(=O)N/N=C\c2cn(CC(N)=O)c3ccccc23)cc1`, where the note is “at 20 µM”, the inhibition was 0.7% (inactive).
Take `O=C(/C=C/c1c[nH]c2ccccc12)c1ccccc1`: the inhibition (at 20 µM) is -2.9% (inactive).
Still for that read-out and setting: with `O=C(N/N=C/c1ccc([N+](=O)[O-])o1)c1cn(-c2ccccc2)nc1-c1ccc(Cl)cc1` the figure was 64% (active); with `O=S(=O)(O)c1cccc2c(N=Nc3ccc(O)c4ncccc34)cccc12`, 64.9% (active); with `O=C1/C(=C/c2ccco2)CCc2ccccc21`, 57.7% (active).
Turning to `Cn1cccc1/C=C1\SC(=S)N(NC(=O)c2ccccc2Cl)C1=O`, the inhibition (at 20 µM) was 22.1% (inactive).
As to `COc1ccc(S(=O)(=O)/N=C2/NC(=O)/C(=C\c3cc(OC)c(OC)cc3[N+](=O)[O-])S2)cc1`, the inhibition (at 20 µM) was 27.4% (inactive).
Regarding `O=C(NCc1ccco1)c1ccc(Cl)nc1`, the inhibition (at 20 µM) was -2% (inactive).
With `COc1ccc(C(=O)NNC(=O)Cc2ccc(Cl)cc2)cc1`, the inhibition (at 20 µM) is 0.6% (inactive).
As for `O=C(CN1c2ccccc2S(=O)(=O)c2ccccc21)NCc1ccccc1`, the inhibition (at 20 µM) is -0.5% (inactive).
As to `NC(=O)CSc1nc(C23CC4CC(CC(C4)C2)C3)nc2ccccc12`, for the setting “at 20 µM”, the inhibition is -1.1% (inactive).
Regarding `CCn1cc(C(=O)N2CCCC2)c(=O)c2cc(S(=O)(=O)N3CC(C)CC(C)C3)ccc21` (configuration not stated), where the note is “at 20 µM”, the inhibition is 1.1% (inactive).
For `COc1cc2ccccc2cc1C(=O)NC(=S)Nc1ccc(C(=O)O)cc1`, the inhibition is 53.8% (inactive) (at 20 µM) and 2.1% under setting [1].
For `Cc1ccc(S(=O)(=O)/N=C2/NC(=O)/C(=C/c3ccc(Br)o3)S2)cc1`, under “at 20 µM”, the inhibition is 53.6% (active).
Turning to `O=S(=O)(Nc1cccc(S(=O)(=O)N2CCCCCC2)c1)c1ccccc1`, the inhibition (at 20 µM) is -0.4% (inactive).
`COc1cccc(NC(=O)Cn2nnc(C(=O)Nc3cc(Cl)ccc3OC)c2N)c1`: the inhibition (at 20 µM) is 1.3% (inactive).
With `O=C(O)c1cc(-c2ccco2)nc2ccc(Br)cc12`, the inhibition is 51.2% (inactive) and 65% (active) (at 20 µM); 11.6% under setting [1].
With `Cc1c(C#N)c(O)[nH]c(=O)c1N=Nc1ccc(S(N)(=O)=O)cc1`, the inhibition (at 20 µM) was 12% (inactive).
Consider `O=S(=O)(O)c1cccc(N=Nc2c(O)ccc3ccccc23)c1`, for which the inhibition (at 20 µM) is 10.9% (inactive).
As to `C(=C\c1ccccc1)/CNn1cnnc1`, where the note is “at 20 µM”, the inhibition was -2.1% (inactive).
For the molecule `O=C(Nc1ccc(F)cc1F)C1CCN(C(=O)c2ccc(Br)cc2)CC1`, the inhibition (at 20 µM) is 1.2% (inactive).
In the case of `O=C(NC1CCCC1)C(c1cccs1)N(C(=O)c1csnn1)c1ccccc1F` (configuration not stated), where the note is “at 20 µM”, the inhibition was 0.9% (inactive).
Take `O=C(O)Cn1c2c(c3ccccc31)CCCC2`: for the setting “at 20 µM”, the inhibition is -3.7% (inactive).
Consider `O=C(O)c1cccc(-n2c(O)c(C=C3N=c4ccccc4=N3)sc2=S)c1`, for which the inhibition (at 20 µM) is 32.8% (inactive).
With `CC(=O)Nc1ccc(S(=O)(=O)/N=C2/NC(=O)/C(=C\c3ccco3)S2)cc1`, the inhibition (at 20 µM) is 41.2% (inactive).
